Here are results for one sequence from PMC7862700, “An all-to-all approach to the identification of sequence-specific readers for epigenetic DNA modifications on cytosine”.

Assay in all cases: DAPPL (digital affinity profiling via proximity ligation, sequencing); 10 mM Tris-HCl pH 7.5, 50 mM NaCl, 1 mM DTT, 4% glycerol, room temperature, 30 min; GST-TFs on glutathione beads, 16-mer random dsDNA library, 0.1% formaldehyde crosslink after washing; high values mean tight binding
For one assay, the target named is T1, FEV (Homo sapiens, UniProt Q99581 1-238).
T1 sequence: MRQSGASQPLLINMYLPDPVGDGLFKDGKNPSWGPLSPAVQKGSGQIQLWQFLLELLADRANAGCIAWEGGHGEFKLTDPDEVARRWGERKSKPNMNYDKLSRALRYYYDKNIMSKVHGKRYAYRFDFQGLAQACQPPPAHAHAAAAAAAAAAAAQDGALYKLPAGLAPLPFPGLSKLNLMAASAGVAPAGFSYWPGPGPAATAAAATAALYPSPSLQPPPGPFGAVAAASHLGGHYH
The note with it: protein: recombinant; tags: N-terminal GST; dsDNA, one strand shown. The method in brief:
(§1)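 Yeast served to express human transcription factors as GST fusions, which were then captured on glutathione beads and labelled with DNA barcodes. Pooled with a tag-only sample, they were incubated with 200 nmole of a 16-mer random double-stranded DNA library for 30 min at room temperature in Tris/NaCl/DTT/glycerol buffer, washed, crosslinked with 0.1% formaldehyde, ligated by proximity, amplified by PCR and sequenced. Dividing each hexamer's read frequency for a factor by its frequency for the tag-only sample gives the binding signal.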

A further assay has as its target ETV5 (Homo sapiens, UniProt P41161 1-510). Conditions: protein: recombinant; tags: N-terminal GST; dsDNA, one strand shown. The method in brief: as §1
In a further assay the target is HSF1 (Homo sapiens, UniProt Q00613 1-529). The note with it: protein: recombinant; tags: N-terminal GST; chain copies: 3; dsDNA, one strand shown. In a few lines:
as §1

The target in another assay is T2, SPIC (Homo sapiens, UniProt Q8N5J4 1-248).
T2 sequence: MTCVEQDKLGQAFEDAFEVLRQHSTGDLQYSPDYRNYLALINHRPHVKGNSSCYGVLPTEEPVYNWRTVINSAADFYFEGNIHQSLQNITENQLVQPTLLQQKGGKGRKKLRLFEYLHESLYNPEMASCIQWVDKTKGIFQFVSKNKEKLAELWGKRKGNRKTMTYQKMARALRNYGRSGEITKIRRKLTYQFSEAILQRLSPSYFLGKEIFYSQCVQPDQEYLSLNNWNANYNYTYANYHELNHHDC
The note with it: protein: recombinant; tags: N-terminal GST; dsDNA, one strand shown. The method in brief: as §1

The next assay has as its target ELF4 (Homo sapiens, UniProt Q99607 1-663). The note with it: protein: recombinant; tags: N-terminal GST; dsDNA, one strand shown. In a few lines: as §1
For a further assay, the target named is T3, ELK4 (Homo sapiens, UniProt P28324-2 1-405).
T3 sequence: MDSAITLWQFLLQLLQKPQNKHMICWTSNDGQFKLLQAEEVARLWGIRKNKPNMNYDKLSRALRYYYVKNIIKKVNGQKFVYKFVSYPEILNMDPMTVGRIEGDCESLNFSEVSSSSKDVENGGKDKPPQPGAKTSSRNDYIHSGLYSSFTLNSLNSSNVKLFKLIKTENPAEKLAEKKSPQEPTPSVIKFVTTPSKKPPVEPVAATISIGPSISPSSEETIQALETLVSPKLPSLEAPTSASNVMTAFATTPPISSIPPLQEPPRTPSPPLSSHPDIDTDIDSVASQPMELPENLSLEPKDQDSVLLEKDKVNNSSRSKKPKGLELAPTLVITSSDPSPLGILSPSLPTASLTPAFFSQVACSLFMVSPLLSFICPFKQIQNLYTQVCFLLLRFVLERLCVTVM
Conditions: protein: recombinant; tags: N-terminal GST; dsDNA, one strand shown. The method in brief: as §1

A further assay concerns the target T4, ETV2 (Homo sapiens, UniProt O00321 1-342).
T4 sequence: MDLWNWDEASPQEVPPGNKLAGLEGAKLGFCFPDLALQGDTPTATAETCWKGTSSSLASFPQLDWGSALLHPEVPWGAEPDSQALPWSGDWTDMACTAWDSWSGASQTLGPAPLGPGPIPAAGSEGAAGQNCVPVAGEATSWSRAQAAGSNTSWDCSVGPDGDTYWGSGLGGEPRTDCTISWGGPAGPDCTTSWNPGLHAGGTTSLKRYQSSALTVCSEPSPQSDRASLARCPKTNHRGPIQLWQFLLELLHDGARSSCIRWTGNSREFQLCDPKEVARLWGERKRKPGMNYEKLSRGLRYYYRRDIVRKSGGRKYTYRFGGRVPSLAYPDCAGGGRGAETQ
Conditions: protein: recombinant; tags: N-terminal GST; dsDNA, one strand shown. The method in brief:
as §1

A further assay addresses T5, ELF3 (Homo sapiens, UniProt P78545 1-371).
T5 sequence: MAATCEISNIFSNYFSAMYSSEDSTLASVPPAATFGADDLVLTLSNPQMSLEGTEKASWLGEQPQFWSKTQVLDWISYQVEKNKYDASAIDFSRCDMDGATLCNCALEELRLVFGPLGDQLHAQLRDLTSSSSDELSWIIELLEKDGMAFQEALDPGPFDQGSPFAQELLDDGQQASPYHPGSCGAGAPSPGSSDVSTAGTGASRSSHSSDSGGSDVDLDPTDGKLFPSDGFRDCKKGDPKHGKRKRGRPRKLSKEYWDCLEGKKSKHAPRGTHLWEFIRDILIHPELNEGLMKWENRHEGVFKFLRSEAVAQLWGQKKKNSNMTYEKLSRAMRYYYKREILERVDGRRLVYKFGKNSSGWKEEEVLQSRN
The note with it: protein: recombinant; tags: N-terminal GST; dsDNA, one strand shown. The method in brief:
as §1

A further assay addresses CRX (Homo sapiens, UniProt O43186 1-299). Conditions: protein: recombinant; tags: N-terminal GST; dsDNA, one strand shown. The method in brief:
as §1

Another assay has as its target ETV1 (Homo sapiens, UniProt P50549 1-477). Conditions: protein: recombinant; tags: N-terminal GST; dsDNA, one strand shown. In a few lines:
as §1

Another assay concerns the target T6, ERF (Homo sapiens, UniProt P50548 1-548).
T6 sequence: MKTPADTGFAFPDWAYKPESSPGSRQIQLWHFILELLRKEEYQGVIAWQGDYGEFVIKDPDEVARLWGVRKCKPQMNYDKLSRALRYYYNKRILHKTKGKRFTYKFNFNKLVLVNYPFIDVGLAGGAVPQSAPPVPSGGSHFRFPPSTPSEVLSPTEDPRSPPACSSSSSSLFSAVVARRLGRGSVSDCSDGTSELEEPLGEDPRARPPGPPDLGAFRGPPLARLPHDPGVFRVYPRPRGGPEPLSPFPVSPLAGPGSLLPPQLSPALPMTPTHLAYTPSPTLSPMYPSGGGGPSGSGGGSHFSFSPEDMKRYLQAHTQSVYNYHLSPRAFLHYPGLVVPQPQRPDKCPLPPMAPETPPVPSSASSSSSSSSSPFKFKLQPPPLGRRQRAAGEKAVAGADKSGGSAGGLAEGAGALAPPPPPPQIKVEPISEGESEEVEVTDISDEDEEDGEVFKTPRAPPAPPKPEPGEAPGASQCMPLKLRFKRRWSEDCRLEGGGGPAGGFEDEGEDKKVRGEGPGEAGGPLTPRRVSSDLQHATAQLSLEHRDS
The note with it: protein: recombinant; tags: N-terminal GST; dsDNA, one strand shown. In a few lines:
as §1

A further assay addresses T7, ETV3L (Homo sapiens, UniProt Q6ZN32 1-361).
T7 sequence: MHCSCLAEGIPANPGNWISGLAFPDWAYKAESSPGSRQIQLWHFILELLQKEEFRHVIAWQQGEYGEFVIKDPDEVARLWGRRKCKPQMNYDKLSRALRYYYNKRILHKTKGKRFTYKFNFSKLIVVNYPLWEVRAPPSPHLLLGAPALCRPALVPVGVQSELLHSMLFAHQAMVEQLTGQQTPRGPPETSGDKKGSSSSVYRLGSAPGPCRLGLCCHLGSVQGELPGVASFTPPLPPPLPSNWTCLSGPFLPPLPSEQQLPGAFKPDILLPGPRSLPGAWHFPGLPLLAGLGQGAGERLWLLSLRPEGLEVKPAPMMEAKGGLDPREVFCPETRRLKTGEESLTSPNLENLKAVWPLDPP
The note with it: protein: recombinant; tags: N-terminal GST; dsDNA, one strand shown. In a few lines:
as §1

The target in a further assay is T8, ETS2 (Homo sapiens, UniProt P15036 1-469).
T8 sequence: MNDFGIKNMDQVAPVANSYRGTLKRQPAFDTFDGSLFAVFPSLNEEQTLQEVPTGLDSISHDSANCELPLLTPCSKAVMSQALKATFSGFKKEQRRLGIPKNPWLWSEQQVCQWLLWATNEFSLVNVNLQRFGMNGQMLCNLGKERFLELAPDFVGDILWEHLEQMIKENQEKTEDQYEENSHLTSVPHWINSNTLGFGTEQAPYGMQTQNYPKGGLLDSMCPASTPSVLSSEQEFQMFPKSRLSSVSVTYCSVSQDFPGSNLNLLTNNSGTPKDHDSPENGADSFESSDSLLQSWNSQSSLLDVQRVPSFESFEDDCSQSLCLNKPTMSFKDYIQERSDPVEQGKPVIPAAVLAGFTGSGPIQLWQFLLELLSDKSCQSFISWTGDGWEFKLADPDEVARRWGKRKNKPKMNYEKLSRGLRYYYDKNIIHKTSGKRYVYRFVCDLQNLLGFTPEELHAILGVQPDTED
Conditions: protein: recombinant; tags: N-terminal GST; dsDNA, one strand shown. The method in brief: as §1

A further assay concerns the target T9, SPDEF (Homo sapiens, UniProt O95238 1-335).
T9 sequence: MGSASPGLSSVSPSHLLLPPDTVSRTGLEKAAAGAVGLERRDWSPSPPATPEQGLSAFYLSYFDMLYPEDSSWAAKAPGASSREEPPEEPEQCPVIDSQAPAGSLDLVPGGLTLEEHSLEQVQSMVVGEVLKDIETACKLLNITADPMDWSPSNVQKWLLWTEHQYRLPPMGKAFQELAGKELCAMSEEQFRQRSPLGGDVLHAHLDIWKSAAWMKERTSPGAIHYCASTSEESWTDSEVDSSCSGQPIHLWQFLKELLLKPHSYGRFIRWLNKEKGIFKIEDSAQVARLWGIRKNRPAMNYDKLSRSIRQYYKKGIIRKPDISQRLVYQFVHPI
Conditions: protein: recombinant; tags: N-terminal GST; dsDNA, one strand shown. The method in brief:
as §1

The next assay has as its target T10, ETV7 (Homo sapiens, UniProt Q9Y603 1-341).
T10 sequence: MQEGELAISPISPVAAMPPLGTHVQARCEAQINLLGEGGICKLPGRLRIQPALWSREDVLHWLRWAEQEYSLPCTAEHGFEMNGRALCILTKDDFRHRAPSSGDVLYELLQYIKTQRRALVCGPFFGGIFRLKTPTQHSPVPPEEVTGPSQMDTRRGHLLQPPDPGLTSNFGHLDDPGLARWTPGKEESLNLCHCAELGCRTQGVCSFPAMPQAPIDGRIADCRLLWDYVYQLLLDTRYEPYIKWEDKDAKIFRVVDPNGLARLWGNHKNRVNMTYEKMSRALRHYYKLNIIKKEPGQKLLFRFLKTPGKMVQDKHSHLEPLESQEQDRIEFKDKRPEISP
Conditions: protein: recombinant; tags: N-terminal GST; dsDNA, one strand shown. The method in brief:
as §1

Another assay concerns the target T11, ELF5 (Homo sapiens, UniProt Q9UKW6-2 1-255).
T11 sequence: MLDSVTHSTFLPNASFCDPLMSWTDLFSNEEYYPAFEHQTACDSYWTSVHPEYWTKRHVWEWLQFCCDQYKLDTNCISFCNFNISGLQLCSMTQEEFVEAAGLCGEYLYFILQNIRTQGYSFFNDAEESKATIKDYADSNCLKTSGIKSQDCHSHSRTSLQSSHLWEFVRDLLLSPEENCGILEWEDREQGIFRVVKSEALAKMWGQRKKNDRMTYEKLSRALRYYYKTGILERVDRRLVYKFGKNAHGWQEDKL
Conditions: protein: recombinant; tags: N-terminal GST; dsDNA, one strand shown. The method in brief:
as §1

The next assay deals with T12, ETV3 (Homo sapiens, UniProt P41162-2 1-143).
T12 sequence: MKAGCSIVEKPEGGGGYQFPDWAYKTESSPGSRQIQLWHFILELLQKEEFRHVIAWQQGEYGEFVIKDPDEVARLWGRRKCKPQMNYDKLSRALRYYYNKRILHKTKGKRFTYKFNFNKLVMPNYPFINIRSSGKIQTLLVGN
The note with it: protein: recombinant; tags: N-terminal GST; dsDNA, one strand shown. In a few lines: as §1

In the next assay the target is ETV6 (Homo sapiens, UniProt P41212 1-452). Conditions: protein: recombinant; tags: N-terminal GST; dsDNA, one strand shown. In a few lines:
as §1

Chain of ETV5 (P41161 whole entry): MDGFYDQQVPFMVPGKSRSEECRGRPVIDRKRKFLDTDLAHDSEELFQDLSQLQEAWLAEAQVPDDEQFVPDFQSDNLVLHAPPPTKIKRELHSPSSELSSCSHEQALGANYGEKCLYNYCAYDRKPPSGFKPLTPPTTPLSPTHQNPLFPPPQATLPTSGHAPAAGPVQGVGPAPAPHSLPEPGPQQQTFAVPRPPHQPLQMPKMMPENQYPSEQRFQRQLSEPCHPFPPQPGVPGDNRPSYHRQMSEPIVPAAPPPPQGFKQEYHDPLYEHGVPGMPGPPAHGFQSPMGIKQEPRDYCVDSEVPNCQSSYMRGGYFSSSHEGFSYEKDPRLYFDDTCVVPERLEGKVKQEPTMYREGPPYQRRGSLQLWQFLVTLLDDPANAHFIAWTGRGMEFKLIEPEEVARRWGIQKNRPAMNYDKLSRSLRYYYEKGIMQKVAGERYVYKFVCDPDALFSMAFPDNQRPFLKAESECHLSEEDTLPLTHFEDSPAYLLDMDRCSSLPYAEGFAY
Chain of ETV6 (P41212 whole entry): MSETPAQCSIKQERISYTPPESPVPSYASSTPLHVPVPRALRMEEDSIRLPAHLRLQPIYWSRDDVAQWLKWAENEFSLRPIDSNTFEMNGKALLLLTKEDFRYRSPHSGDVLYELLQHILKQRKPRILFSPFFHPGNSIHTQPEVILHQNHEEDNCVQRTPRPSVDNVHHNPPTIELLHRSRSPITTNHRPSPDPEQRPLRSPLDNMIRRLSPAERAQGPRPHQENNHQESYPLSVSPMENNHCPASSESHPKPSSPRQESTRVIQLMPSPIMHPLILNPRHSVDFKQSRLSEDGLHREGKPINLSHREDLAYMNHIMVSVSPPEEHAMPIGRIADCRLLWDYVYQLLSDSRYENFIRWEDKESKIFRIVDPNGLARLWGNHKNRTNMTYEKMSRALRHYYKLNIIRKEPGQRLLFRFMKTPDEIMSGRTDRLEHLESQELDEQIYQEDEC
Chain of CRX (O43186 whole entry): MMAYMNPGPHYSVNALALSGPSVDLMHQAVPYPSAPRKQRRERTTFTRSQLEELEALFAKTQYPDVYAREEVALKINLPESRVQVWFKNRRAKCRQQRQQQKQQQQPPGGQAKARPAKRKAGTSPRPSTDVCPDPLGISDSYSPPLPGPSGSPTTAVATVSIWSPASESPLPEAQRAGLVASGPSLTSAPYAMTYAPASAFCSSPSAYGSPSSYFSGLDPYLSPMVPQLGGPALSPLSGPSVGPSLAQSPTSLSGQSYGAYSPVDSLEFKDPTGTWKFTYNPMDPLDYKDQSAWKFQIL
Chain of ETV1 (P50549 whole entry): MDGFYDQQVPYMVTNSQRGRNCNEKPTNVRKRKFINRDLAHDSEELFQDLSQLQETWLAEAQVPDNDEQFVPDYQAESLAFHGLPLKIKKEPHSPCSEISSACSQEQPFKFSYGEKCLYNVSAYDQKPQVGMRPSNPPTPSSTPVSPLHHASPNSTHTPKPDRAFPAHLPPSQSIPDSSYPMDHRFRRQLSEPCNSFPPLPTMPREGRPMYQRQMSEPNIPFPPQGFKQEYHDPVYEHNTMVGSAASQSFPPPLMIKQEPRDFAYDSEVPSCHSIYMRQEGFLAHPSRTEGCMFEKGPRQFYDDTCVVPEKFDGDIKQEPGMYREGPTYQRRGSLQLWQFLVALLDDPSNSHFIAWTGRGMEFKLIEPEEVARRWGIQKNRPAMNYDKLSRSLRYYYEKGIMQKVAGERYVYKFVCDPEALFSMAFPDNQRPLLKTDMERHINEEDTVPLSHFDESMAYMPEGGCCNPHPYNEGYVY
Chain of ELF4 (Q99607 whole entry): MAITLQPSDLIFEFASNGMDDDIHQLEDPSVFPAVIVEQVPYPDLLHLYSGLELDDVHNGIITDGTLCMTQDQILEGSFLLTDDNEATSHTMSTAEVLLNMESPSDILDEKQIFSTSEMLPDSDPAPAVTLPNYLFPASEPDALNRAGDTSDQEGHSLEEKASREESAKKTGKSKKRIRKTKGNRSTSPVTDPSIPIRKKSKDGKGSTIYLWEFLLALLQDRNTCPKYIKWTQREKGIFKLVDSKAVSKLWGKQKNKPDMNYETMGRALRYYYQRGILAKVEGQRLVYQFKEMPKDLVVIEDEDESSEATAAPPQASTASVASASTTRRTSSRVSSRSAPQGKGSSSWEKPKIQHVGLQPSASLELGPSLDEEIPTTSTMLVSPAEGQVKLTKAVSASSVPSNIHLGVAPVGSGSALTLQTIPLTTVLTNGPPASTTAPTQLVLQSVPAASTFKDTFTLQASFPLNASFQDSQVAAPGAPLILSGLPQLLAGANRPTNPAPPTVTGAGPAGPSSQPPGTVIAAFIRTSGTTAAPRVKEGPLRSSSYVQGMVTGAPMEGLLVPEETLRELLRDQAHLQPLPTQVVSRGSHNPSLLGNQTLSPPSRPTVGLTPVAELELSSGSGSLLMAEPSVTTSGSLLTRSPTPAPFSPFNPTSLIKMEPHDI
Chain of HSF1 (Q00613 whole entry): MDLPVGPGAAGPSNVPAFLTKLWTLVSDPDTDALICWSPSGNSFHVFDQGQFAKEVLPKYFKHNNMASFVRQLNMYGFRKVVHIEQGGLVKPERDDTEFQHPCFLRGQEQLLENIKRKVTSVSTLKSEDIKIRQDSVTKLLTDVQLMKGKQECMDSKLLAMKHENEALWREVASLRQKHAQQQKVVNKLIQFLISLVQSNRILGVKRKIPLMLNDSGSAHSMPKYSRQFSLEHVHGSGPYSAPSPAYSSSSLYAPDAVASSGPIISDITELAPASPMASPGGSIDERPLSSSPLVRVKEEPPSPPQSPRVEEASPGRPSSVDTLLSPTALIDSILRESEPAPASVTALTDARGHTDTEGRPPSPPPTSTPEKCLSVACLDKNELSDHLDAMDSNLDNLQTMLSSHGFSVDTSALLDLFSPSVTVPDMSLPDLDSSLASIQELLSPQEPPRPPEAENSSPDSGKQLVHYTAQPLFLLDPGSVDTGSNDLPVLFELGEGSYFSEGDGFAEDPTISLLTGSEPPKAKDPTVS

For TAAAAG, the binding signal with FEV was 1.08 fold enrichment (6-mer frequency, TF over GST control); with ETV5, 1.19 fold enrichment (6-mer frequency, TF over GST control); in the assay with HSF1, 1.43 fold enrichment (6-mer frequency, TF over GST control); with SPIC it was 1.14 fold enrichment (6-mer frequency, TF over GST control); with ELF4, 1.17 fold enrichment (6-mer frequency, TF over GST control); with ELK4, 1.2 fold enrichment (6-mer frequency, TF over GST control). The binding signal with ETV2 is 1.22 fold enrichment (6-mer frequency, TF over GST control); with ELF3 it was 1.21 fold enrichment (6-mer frequency, TF over GST control); in the assay with CRX, 1.72 fold enrichment (6-mer frequency, TF over GST control); with ETV1, 1.18 fold enrichment (6-mer frequency, TF over GST control); with ERF, 1.2 fold enrichment (6-mer frequency, TF over GST control); in the assay with ETV3L, 1.1 fold enrichment (6-mer frequency, TF over GST control). The binding signal was 1.18 fold enrichment (6-mer frequency, TF over GST control) with ETS2; 1.08 fold enrichment (6-mer frequency, TF over GST control) with SPDEF; 1.19 fold enrichment (6-mer frequency, TF over GST control) with ETV7; 1.16 fold enrichment (6-mer frequency, TF over GST control) with ELF5; 1.12 fold enrichment (6-mer frequency, TF over GST control) with ETV3; 1.23 fold enrichment (6-mer frequency, TF over GST control) with ETV6.
